Experimental data reported in ChEMBL document CHEMBL3988442, “University of Dundee, Small-Polar-MMV Screening Library” (2021).
Screen size: about 48,000 compounds; about 13,000 (27%) showed an effect of 50% or more. The list shows a part of the results.

tested on: Wolbachia pipientis; assay: Anti-Wolbachia Cell-Based Screen; type: functional; design: scale not given: in the data most compounds retested in dose-response had high values; conditions: 5 µM

| SMILES | Percent Effect |
| --- | --- |
| CN(CCCNC(=O)N1CCCC1c1ccsc1)c1ccccn1 (stereo not given) | 7.927% |
| CCc1nc2n(n1)CC(NCC(=O)Nc1ccc(Cl)cn1)CC2 (stereo not given) | -9.728% |
| c1cnn(CCN2CCOC(Cn3cncn3)C2)c1 (stereo not given) | -9.191% |
| CN(C)CC1CN(c2cnc3ccccc3n2)CCO1 (stereo not given) | 11.03% |
| CN1CCN(Cc2cn3c(n2)CN(Cc2ccc(F)cc2)CC3)CC1.O=C(O)C(F)(F)F.O=C(O)C(F)(F)F.O=C(O)C(F)(F)F | 107.8% |
| Cc1c(Br)cccc1CNC1(CCO)CCOCC1 | -8.762% |
| CCc1cc(NC2CCN(CC(N)=O)CC2)nc(N2CCCCC2)n1 | 3.351% |
| CC(SCC(=O)NC(N)=O)c1ccc(Cl)cc1 (stereo not given) | 8.768% |
| CCN(CCn1cccn1)Cc1nc(-c2ccc(F)cc2)oc1C | 16.6% |
| CCOC(=O)CCC(=O)N1CCC(CSCc2ccco2)CC1 | -5.481% |
| CCNC(=O)N(C)C(c1cccc(F)c1)c1ccccn1 (stereo not given) | 4.567% |
| CCc1ncc(C(=O)NCCNc2ccncc2)s1 | 82.39% |
| Cc1ccc(NCCCNC(=O)C2CCCN(Cc3ccco3)C2)nc1 (stereo not given) | -3.633% |
| COc1ccc(CN2CCc3nnc(COCCN(C)C)n3CC2)cc1.O=C(O)C(F)(F)F.O=C(O)C(F)(F)F | 131% |
| O=C(O)C(F)(F)F.O=C(c1ccc2ccccc2n1)N1CCC2(CCN2c2ncccn2)C1 (stereo not given) | 82.49% |
| CC(C)(C)Cc1nnc(NCc2ccsc2)o1 | -6.79% |
| Cc1cc(C2CCCCN2C(=O)CN2CC3(CCNCC3)OC2=O)no1 (stereo not given) | -1.974% |
| CN1CC(Oc2ccc(Cl)cc2)=NC(SCC(=O)Nc2ccccc2)=N1 | 25.95% |
| Cc1c[nH]nc1C1CCN(C(=O)C2CCCC2)C1 (stereo not given) | 108.3% |
| O=C(c1scc2c1OCCO2)N1CCN(Cc2cccc(F)c2)CC1 | -25.63% |
| Cc1nc(CN(C)C2CCN(Cc3ccno3)C2)no1 (stereo not given) | 0.1776% |
| COc1ccccc1CNC(=O)c1ccccc1-n1cnc(CN)c1 | 104.3% |
| CCc1ocnc1C(=O)N1CCN(c2nncc3ccccc23)CC1 | -2.931% |
| Cc1ccc(CNC(=O)c2c[nH]nc2NC(=O)C2COCCO2)cc1 (stereo not given) | -26.91% |
| O=C(c1cccc(CNC/C=C/c2ccccc2)c1)N1CCCC1 | -7.138% |
| CCc1ccc(NC(=O)CC2Cn3ncnc3NC2=O)cc1 (stereo not given) | 123.1% |
| CN(CCO)C(=O)c1coc(CN2CCN(c3ccccc3F)CC2)n1 | 24.23% |
| CC(C)c1nccn1C(C)C(=O)N1CCN(S(C)(=O)=O)CC1 (stereo not given) | 15.78% |

| SMILES | Percent Effect |
| --- | --- |
| CCN(C)C(C(=O)Nc1ccc2c(c1)CCC(=O)N2)c1ccccc1 (stereo not given) | 0.8734% |
| CCOc1cccc2c1OCC(C(=O)NS(=O)(=O)c1c(C)noc1C)=C2 | 100.1% |
| COCCC(=O)N(CCC#N)c1ccc2c(c1)OCCO2 | 95.73% |
| CN(Cc1nccn1C)c1ccc(-c2nccn2C)nn1 | -5.677% |
| CS(=O)(=O)N[C@@H]1CN(C(=O)c2cc3ccccc3s2)C[C@H]1O | 153.3% |
| CN(C(=O)CN1CCCC1=O)C1CCCN(C2Cc3ccccc3C2)C1 (stereo not given) | -3.019% |
| Cc1ccc(CN2CCC(F)(F)C3(CCN(c4cnccn4)C3)C2)o1.O=C(O)C(F)(F)F.O=C(O)C(F)(F)F (stereo not given) | 15.24% |
| Cn1ccnc1CN1C[C@H](N2CCOCC2)[C@@H]2OCCC[C@@H]21.O=C(O)C(F)(F)F.O=C(O)C(F)(F)F.O=C(O)C(F)(F)F | -9.409% |
| CCn1nccc1CNC(=O)C1CCCC1 | 10.33% |
| COCC(=O)N1Cc2nc3c(C)c(-c4cccs4)nn3c(O)c2C1 | 99.09% |
| Cc1cccc(N(CC(=O)N2CCCCC2)Cc2nc(=O)[nH][nH]2)c1 | -2.957% |
| O=C(Cc1ccc2c(c1)CCC2)N1CCCC(n2cccn2)C1 (stereo not given) | -2.086% |
| CNC(=O)Cc1ccccc1NC(=O)C1CCN(C2CCCCC2)C1 (stereo not given) | -1.289% |
| O=c1[nH]c2ccccc2cc1CN(Cc1ccccn1)CC1CCCO1 (stereo not given) | 7.522% |
| CN(C)C(C(=O)NCCSc1ncn[nH]1)c1cccc(F)c1 (stereo not given) | -5.881% |
| Cc1ccc(C)c(OCc2nnc(SCC3CCCN(C)C3)o2)c1 (stereo not given) | -6.886% |
| Cc1nnc(C(C)N2CCc3[nH]c4ccccc4c3C2)o1 (stereo not given) | 119.5% |
| CC(C)c1cc(C(=O)N2Cc3ccccc3CC2C(=O)O)nn1C (stereo not given) | 14.25% |
| Cc1nc2ncnn2c(C)c1CCC(=O)Nc1cccn(C)c1=O | 1.385% |
| CSCCC(C)NC(=O)c1cccc(-c2n[nH]c(C)n2)c1 (stereo not given) | -6.222% |
| Cc1cc(C)n(CC2CCCN2C(=O)c2nccc3ccccc23)n1 (stereo not given) | 117.1% |
| COC(=O)CCCNC(=O)COc1ccccc1C(F)(F)F | -5.238% |
| CC(C)CCN1C2(CCN(C(=O)N(C)C)C2)c2ccccc2S1(=O)=O (stereo not given) | 108.8% |
| Cc1ccc(C(=O)Nc2cc(C(C)C)n[nH]2)cn1 | -1.048% |
| CN1CCN(c2ccc(NCc3ccc(OC(F)(F)F)cc3)cn2)CC1 | -13.31% |
| Cc1noc(C)c1CN1C[C@@H]2CCCO[C@@H]2[C@H](Nc2ccccn2)C1.O=C(O)C(F)(F)F.O=C(O)C(F)(F)F | 91.6% |
| CS(=O)(=O)CCC(=O)N1CCC(c2cccc(F)c2)C1 (stereo not given) | -0.1646% |
